Assay results from ChEMBL document CHEMBL1961873, “Compounds: GSK PKIS; Assays: Nanosyn kinase panel” (2012).

Assays:
[1] = target: T1, Serine/threonine-protein kinase D2 (Homo sapiens) (UniProt Q9BZL6); conditions: at 1 µM;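 further: mean value of PRKD2 inhibition, from the GSK PKIS screening panel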
T1 sequence (whole entry): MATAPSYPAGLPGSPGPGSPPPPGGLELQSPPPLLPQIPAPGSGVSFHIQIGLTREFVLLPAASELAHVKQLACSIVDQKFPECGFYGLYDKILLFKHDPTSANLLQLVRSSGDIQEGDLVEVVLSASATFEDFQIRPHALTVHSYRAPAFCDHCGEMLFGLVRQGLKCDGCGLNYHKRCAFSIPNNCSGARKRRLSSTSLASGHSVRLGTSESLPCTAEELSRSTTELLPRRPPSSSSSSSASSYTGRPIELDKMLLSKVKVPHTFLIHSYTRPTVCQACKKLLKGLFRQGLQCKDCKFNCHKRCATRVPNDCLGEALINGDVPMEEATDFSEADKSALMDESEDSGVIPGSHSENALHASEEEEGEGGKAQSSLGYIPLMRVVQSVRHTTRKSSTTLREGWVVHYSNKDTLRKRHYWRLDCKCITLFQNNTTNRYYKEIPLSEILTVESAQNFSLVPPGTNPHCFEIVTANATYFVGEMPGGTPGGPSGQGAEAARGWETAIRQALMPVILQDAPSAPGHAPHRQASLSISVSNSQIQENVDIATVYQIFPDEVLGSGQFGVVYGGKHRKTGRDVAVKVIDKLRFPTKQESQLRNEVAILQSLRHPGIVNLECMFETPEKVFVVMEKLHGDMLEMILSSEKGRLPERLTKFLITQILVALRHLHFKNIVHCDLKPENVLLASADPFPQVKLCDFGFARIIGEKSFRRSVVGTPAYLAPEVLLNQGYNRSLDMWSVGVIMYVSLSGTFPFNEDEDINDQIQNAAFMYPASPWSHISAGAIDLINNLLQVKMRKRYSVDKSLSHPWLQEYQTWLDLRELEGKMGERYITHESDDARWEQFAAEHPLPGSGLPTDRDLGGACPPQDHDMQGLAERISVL

[2] = target: T2, Serine/threonine-protein kinase D3 (Homo sapiens) (UniProt O94806); conditions: at 0.1 µM
T2 sequence (whole entry): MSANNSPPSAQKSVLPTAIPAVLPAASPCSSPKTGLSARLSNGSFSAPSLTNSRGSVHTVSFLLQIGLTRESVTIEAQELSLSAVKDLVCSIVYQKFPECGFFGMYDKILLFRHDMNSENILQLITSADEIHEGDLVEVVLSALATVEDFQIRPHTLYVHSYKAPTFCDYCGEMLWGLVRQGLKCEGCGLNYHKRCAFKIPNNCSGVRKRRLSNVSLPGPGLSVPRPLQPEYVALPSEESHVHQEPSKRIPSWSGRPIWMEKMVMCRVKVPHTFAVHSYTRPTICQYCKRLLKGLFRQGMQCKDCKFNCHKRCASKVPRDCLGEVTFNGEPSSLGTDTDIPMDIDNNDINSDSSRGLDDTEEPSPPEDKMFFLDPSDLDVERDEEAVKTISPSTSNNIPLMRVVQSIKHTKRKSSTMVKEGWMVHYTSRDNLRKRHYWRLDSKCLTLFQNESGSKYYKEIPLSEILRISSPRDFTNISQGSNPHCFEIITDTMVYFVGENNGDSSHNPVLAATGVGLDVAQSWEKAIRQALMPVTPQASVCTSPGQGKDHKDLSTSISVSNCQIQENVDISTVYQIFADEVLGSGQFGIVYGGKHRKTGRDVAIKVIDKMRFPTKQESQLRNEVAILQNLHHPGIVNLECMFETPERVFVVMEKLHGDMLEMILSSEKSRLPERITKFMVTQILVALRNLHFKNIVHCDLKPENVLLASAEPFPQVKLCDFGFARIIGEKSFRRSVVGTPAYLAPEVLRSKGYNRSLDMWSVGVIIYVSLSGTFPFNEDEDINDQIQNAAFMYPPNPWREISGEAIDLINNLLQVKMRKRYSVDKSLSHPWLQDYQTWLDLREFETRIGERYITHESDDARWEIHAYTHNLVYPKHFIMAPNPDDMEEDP

[3] = target: T2, Serine/threonine-protein kinase D3 (Homo sapiens); conditions: at 1 µM
[4] = target: T3, cGMP-dependent protein kinase 1 (Homo sapiens) (UniProt Q13976); conditions: at 0.1 µM
T3 sequence (whole entry): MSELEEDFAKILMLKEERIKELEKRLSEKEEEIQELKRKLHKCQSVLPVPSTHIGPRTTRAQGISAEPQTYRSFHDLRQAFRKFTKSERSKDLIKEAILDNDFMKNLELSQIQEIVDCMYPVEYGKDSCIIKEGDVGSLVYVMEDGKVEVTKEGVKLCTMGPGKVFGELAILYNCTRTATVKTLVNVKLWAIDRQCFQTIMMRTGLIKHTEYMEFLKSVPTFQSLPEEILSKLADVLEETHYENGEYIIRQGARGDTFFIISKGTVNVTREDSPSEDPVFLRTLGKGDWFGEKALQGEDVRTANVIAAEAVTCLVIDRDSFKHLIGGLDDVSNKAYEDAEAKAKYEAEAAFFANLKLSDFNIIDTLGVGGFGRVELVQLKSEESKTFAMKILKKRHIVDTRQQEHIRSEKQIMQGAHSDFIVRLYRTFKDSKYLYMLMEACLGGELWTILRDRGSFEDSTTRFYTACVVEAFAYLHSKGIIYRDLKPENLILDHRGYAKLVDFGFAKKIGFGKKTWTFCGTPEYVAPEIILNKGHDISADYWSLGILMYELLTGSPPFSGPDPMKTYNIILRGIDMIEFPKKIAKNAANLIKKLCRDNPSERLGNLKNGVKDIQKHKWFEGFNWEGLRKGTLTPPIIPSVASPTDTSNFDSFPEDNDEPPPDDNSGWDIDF

[5] = target: T3, cGMP-dependent protein kinase 1 (Homo sapiens); conditions: at 1 µM
[6] = target: T4, cGMP-dependent protein kinase 2 (Homo sapiens) (UniProt Q13237); conditions: at 0.1 µM
T4 sequence (whole entry): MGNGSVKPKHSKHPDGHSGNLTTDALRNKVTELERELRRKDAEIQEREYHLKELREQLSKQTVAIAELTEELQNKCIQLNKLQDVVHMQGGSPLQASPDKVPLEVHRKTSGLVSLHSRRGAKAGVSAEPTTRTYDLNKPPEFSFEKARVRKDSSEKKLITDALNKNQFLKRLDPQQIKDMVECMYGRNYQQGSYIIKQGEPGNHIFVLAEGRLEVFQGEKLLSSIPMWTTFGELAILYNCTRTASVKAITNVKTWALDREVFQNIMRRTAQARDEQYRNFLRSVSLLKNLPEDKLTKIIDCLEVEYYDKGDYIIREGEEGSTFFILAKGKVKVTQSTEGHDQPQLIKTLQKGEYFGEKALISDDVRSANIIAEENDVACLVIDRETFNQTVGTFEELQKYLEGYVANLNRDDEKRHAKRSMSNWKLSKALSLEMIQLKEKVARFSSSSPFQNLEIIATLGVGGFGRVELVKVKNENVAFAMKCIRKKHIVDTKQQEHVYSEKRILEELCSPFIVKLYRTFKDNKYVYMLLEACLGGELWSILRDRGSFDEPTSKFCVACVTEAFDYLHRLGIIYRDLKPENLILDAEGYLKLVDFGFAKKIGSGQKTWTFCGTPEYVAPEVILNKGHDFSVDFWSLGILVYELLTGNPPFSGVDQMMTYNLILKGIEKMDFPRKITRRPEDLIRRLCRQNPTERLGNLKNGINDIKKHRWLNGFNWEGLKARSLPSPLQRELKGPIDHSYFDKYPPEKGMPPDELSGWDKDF

[7] = target: T4, cGMP-dependent protein kinase 2 (Homo sapiens); conditions: at 1 µM
[8] = target: T5, cAMP-dependent protein kinase catalytic subunit PRKX (Homo sapiens) (UniProt P51817); conditions: at 0.1 µM
T5 sequence (whole entry): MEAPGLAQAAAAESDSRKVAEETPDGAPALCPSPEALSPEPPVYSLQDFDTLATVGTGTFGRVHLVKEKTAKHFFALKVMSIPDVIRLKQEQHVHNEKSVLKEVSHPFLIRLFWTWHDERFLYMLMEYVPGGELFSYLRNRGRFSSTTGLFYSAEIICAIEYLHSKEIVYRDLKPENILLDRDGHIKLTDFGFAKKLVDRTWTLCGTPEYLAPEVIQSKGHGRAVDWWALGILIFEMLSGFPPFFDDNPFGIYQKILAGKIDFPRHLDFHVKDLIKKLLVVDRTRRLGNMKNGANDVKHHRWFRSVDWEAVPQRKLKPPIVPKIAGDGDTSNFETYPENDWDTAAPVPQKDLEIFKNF

[9] = target: T5, cAMP-dependent protein kinase catalytic subunit PRKX (Homo sapiens); conditions: at 1 µM
[10] = target: Rho-associated protein kinase 1 (Homo sapiens) (UniProt Q13464); conditions: at 0.1 µM;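 further: values are mean percent inhibition of ROCK1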
Chain of Rho-associated protein kinase 1 (Homo sapiens) (Q13464 2-1354 limits assumed): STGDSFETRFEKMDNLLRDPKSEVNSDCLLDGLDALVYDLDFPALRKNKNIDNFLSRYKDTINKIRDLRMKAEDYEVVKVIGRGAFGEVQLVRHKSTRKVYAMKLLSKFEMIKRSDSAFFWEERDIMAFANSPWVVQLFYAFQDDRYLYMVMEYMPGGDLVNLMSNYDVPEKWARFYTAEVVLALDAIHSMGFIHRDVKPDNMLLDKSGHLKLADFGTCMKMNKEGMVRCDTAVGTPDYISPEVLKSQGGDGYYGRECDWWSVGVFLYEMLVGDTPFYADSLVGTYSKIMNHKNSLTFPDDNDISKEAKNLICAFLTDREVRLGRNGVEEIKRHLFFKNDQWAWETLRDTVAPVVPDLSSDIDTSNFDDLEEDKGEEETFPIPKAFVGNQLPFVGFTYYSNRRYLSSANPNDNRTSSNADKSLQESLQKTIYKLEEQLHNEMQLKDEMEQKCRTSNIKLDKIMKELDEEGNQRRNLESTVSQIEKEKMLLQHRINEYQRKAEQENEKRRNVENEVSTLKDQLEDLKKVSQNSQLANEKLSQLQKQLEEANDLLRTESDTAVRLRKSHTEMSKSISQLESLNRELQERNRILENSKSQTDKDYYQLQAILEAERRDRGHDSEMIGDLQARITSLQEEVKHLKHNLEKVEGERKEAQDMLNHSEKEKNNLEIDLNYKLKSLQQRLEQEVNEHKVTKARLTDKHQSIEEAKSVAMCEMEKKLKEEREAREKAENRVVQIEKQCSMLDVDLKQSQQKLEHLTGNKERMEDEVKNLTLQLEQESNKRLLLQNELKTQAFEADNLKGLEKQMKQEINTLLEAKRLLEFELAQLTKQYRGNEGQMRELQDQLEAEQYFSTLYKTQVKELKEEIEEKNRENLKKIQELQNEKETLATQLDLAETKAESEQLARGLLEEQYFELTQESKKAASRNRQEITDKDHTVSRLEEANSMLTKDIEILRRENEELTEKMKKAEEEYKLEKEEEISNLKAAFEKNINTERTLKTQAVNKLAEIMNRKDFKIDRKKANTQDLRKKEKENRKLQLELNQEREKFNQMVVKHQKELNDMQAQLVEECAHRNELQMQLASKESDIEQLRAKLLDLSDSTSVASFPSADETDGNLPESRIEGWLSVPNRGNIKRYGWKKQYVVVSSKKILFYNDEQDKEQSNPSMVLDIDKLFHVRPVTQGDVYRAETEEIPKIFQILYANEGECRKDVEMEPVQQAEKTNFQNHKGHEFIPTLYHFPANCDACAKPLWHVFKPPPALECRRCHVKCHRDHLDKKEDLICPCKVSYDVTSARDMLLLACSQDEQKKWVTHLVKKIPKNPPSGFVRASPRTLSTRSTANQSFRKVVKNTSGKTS

Compound | inhibition [1] | inhibition [2] | inhibition [3] | inhibition [4] | inhibition [5] | inhibition [6] | inhibition [7] | inhibition [8] | inhibition [9] | inhibition [10]
COc1cccc(COc2cc(-n3cnc4ccccc43)sc2C(N)=O)c1 | 0.96% | 0.24% | 0.32% | 0.58% | -0.92% | 1.93% | -0.04% | 1.72% | 1.42% | -0.06%
CCn1c(-c2nonc2N)nc2c(C#CCN)ncc(OCCCN)c21 | 0.48% | -2.29% | -1.06% | 8.62% | 38% | 37.1% | 74.6% | 4.23% | 18.9% | 7.73%
COc1cc(C=NNc2ncnc3c2cnn3Cc2ccccc2)ccc1O | 1% | -4.03% | -1.04% | 0.15% | 3.36% | 0.26% | 4.01% | 0.31% | 5.24% | 1.47%
NS(=O)(=O)c1ccc(N/C=C2\C(=O)Nc3ccc4ncsc4c32)cc1 | 58.2% | 13.7% | 54.2% | 4.89% | 16.7% | 9.85% | 47.9% | 2.57% | 6.55% | 6.26%
CCn1c(-c2nonc2N)nc2c(C#CC(C)(C)O)ncc(OC[C@@H]3CCCN3)c21 | 12.6% | 2.38% | 15.9% | 49.9% | 76.4% | 65.7% | 76.5% | 77% | 85.4% | 1.1%
CCn1c(-c2nonc2N)nc2c(C#CC(C)(C)O)ncc(OCC3CCNCC3)c21 | 3.59% | 0.21% | 4.23% | 9.8% | 48.9% | 35.4% | 70.1% | 45.6% | 75.7% | 1.94%
NC(=O)c1sc(-n2cnc3cc(C(F)(F)F)ccc32)cc1OCc1ccccc1Br | 2.17% | 1.16% | 1.32% | 0.44% | -0.88% | 0.81% | 1.01% | 0.67% | 1.17% | 0.41%
CCn1c(-c2nonc2N)nc2c(C#CC(C)(C)O)nc(O[C@@H](CN)c3ccccc3)cc21 | 66.3% | 10.9% | 64.3% | 68.7% | 81.1% | 67.9% | 84.4% | 82.3% | 88.2% | 9.16%
COc1cc2c(cc1Nc1nc(Nc3ccsc3C(N)=O)c3cc[nH]c3n1)N(C(=O)CN(C)C)CCC2 | 39.7% | 9.23% | 51.1% | -0.55% | -0.01% | 0.12% | 1.58% | 2.02% | 1.29% | 5.03%
Nc1nonc1-c1nc2cnccc2n1C1CCCCC1 | 4.59% | -1.73% | 2.27% | 14.4% | 61.2% | 41.1% | 80.9% | 3.71% | 21.7% | 31%
Cc1cc(-c2ccco2)cc(C)c1/C=C/c1cncc(-c2nn[nH]n2)c1 | 2.37% | 2.09% | 1.22% | -0.2% | -0.46% | 0.23% | -1.21% | 0.69% | -0.08% | 0.84%
Fc1ccc(-c2ncn(C3CCNCC3)c2-c2ccnc(Oc3ccccc3)n2)cc1 | 4.29% | -1.84% | 2.37% | 0.84% | 0.86% | 0.69% | 0.2% | 1.64% | 1.63% | 0.65%
NS(=O)(=O)c1ccc(-c2ccc3c(NC(=O)C4CC4)n[nH]c3c2)cc1 | 0.5% | 1.37% | 0.5% | 0.62% | 1.57% | 1.04% | 3.29% | 1.26% | -1.16% | 1.11%
COc1cccc(-n2ncc3c(N/N=C/c4ccncc4)ncnc32)c1 | 9.06% | 5.79% | 9.03% | 3.25% |  | 1.96% | 6.05% | 1.85% | 2.86% | 2.51%
